High-throughput results: PubChem BioAssay, The Scripps Research Institute Molecular Screening Center
DAX1 inh-1 – inhibitors of human orphan nuclear receptor DAX1 (NR0B1). P51843. HEK293 Gal4-DAX1 luciferase reporter, luminescence. inhibition, % at 6.75 µM. hit rate 0.99% among 340,000. AID 504766;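 active means inhibition above the mean over all tested compounds plus 3 SD, cut at about 4.2% in these data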;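 further: 0% = DAX1-transfected cells with DMSO and 100% = empty-vector control cells with DMSO; inhibition shows as a rise in luminescence from relieved DAX1 repression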
DAX1 inh-2 – blocks DAX1 repression of SF-1 activated StAR promoter; HEK293T StAR-luciferase reporter, SF-1/DAX-1 repression relief; inhibition, % at 6.8 µM; hit rate 1.1% among 370,000;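 active means inhibition above the mean over all tested compounds plus 3 SD, cut at about 3.6% in these data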;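 further: 0% = DAX-1 cells with DMSO and 100% = cells lacking DAX-1 with DMSO; higher inhibition means more luminescence from relief of DAX-1 repression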
hgDAF12 agonist – hgDAF-12 agonism, primary luciferase screen. HEK293 GAL4-hgDAF12 UAS-luciferase reporter, agonist luminescence; normalized to butyrate control. activation, % at 6.8 µM. hit rate 1.8% among 370,000;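 active means activation above a cutoff set at the mean of all screened compounds plus 3 SD, cut at about 10% in these data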;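 further: 0% = DMSO wells and 100% = sodium butyrate wells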
hcDAF-12 act – activates DAF-12 receptor from parasite H. contortus; AID 652067; HEK293 hcDAF-12 lit1-tk-luc reporter, luminescence; 0% DMSO, 100% Δ7-dafachronic acid; activation, % at 6.8 µM; hit rate 1.4% among 370,000;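 active means activation above the mean of all tested compounds plus 3 SD, cut at about 5.5% in these data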;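 further: 100% = response to 3 µM Δ7-dafachronic acid high control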
ssDAF-12 act – S. stercoralis DAF-12 activation, primary screen. HEK293 ssDAF-12/GRIP1 lit1-tk-luc reporter, luminescence; % of 3 µM dafachronic acid response. activation, % at 6.8 µM. hit rate 1% among 370,000. AID 652126;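 active means activation above the mean over all tested compounds plus 3 SD, cut at about 0.9% in these data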;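 further: 0% = DMSO-only wells and 100% = 3 µM delta7-dafachronic acid wells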
hgDAF12 ag – hgDAF-12 agonism, confirmation assay; shares compounds with hgDAF12 agonist; HEK293 GAL4-hgDAF12 luciferase reporter, agonist mode; percent of butyrate response; activation, % at 6.8 µM; hit rate 80% among 3,300; AID 743050;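 active means mean activation over triplicate wells above the hit cutoff derived from the earlier primary screen, cut at about 11% in these data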;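 further: 0% = DMSO low control and 100% = 2 mM sodium butyrate high control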
LXRb DAF12 ctr – LXR-beta agonism as DAF-12 counter-screen | shares compounds with hgDAF12 agonist | HEK293 Gal4-LXR luciferase reporter, 24 h | activation, % at 6.8 µM | 3,300 tested, under 10 active;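 active means mean activation of the triplicate above a set limit carried over from the primary screen, none filed active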
Target sequence (P55055 whole entry, looked up, the tested form may be a part): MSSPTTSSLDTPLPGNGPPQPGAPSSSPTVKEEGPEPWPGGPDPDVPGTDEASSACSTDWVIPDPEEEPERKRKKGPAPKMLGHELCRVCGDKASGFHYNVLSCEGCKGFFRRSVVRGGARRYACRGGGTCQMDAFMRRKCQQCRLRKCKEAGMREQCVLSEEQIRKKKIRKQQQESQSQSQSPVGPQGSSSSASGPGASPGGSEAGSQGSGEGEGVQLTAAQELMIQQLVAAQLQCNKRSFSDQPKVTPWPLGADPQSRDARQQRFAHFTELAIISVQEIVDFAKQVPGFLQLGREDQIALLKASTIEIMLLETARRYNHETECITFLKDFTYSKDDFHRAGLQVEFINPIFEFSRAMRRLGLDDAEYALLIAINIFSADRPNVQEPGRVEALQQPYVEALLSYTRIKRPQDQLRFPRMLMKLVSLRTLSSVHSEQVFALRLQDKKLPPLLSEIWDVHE
The depositor's hits bear a star; / = no result shown. Most compounds without a hit are left out; they make up all but 4.1% or so of the library.

SMILES | DAX1 inh-1 | DAX1 inh-2 | hgDAF12 agonist | hcDAF-12 act | ssDAF-12 act | hgDAF12 ag | LXRb DAF12 ctr
Cc1cc(C(=O)Nc2ccc3c(c2)CCC3)ccc1[N+](=O)[O-] | / | 1 | 14* | 2 | 0 | 17* | 1
CCCn1cc(NC(=O)c2cc(-c3ccccc3)on2)cn1 | 3 | 0 | 22* | 0 | -1 | 20* | 0
CCC(=O)N(C)C[C@H]1Oc2cc(-c3ccccc3F)ccc2S(=O)(=O)N([C@H](C)CO)C[C@H]1C | 0 | 1 | 0 | -2 | -1 | / | /
COC(=O)[C@]12C[C@H](CC(=O)NCCC(C)C)C(=O)N(CCC3=CCCCC3)C1=C[C@H](C1CCCC1)O[C@@H]2C | / | -1 | 2 | 3 | -1 | / | /
O=C(Nc1cccc(O)c1)c1cc(-c2cccs2)on1 | 1 | 3 | 15* | 3 | 0 | 21* | 0
COc1ncccc1-c1nnn(-c2ccc(C)cc2)n1 | 1 | 2 | 17* | 3 | 0 | 17* | 1
Cc1ccc(C(=O)NC2CCCCN(Cc3ccc(Cl)cc3)C2=O)c(C)c1 (stereo not given) | / | 1 | 0 | -2 | -1 | / | /
CN(C)S(=O)(=O)c1cccc(C(=O)N=C2N=C3C=CC(Cl)=CN3Cc3ccccc32)c1 | 3 | 1 | 16* | 5 | 0 | 7 | 0
O=C(Nc1ccc(OC(F)(F)F)cc1)Nc1c(-c2ccc(C(F)(F)F)cc2)nc2ncccn12 | / | 1 | 0 | 0 | 0 | / | /
O=C(N/N=C/c1ccccc1Cl)c1cccc(F)c1 | 2 | 3.7* | 17* | 3 | 0 | 13* | 1
c1ccc(-c2nc3ccccc3s2)nc1 | 4.3* | 3 | 13* | 3 | 1 | 18* | 1
NS(=O)(=O)c1ccc(NC(=O)c2cccc3ccccc23)cc1 | 2 | 0 | 1 | 0 | -2 | / | /
COc1ccc(-c2ccc(C(=O)C3CC3)cc2)cc1 | 2 | 2 | 15* | 3 | 0 | 20* | 1
Cc1ccc(-n2c(C)nn(CCOc3ccccc3)c2=O)cc1 | 1 | 3 | 13* | 2 | -1 | 9 | 0
CCCCSc1nc2c(cnn2-c2ccccc2)c(=O)n1N | 1 | 3 | 19* | 3 | -1 | 14* | 1
CC(Oc1cccc(Cl)c1)C(=O)N1CCCN(C)CC1 (stereo not given) | 1 | 1 | 4 | -1 | -1 | / | /
CC(C)OP(=O)(c1ccc(N(C)C)cc1)C(O)c1ccc(N(C)C)cc1 (stereo not given) | 0 | 0 | -2 | -2 | -1 | / | /
CCC(=O)Nc1cccc(-c2ccc(N3CCN(C)CC3)nn2)c1 | 1 | / | / | / | / | / | /
O=C(Nc1ccc(F)c(Cl)c1)c1nsc(Cl)c1Cl | 4 | 2 | 13* | 4 | 1 | 16* | 1
OCc1ccc(N=Nc2ccccc2)cc1 | 3 | 2 | 13* | 3 | 0 | 17* | 1
CCOc1ccc(/C=N/N(C)c2ccccc2)cc1OC | 3 | 3 | 14* | 4 | -1 | 16* | 1
Cc1nc(SCC(=O)N(CC(C)C)C2CCS(=O)(=O)C2)c2c(C)c(C)sc2n1 (stereo not given) | 0 | -2 | 2 | -2 | -2 | / | /
O=C1/C(=C/c2ccccc2)CCCc2ccccc21 | 0 | 1 | 14* | 3 | 0 | 11* | 0
CC(C)C[C@H]1COc2cc(Br)ccc2S(=O)(=O)N1Cc1cn(Cc2ccco2)nn1 | / | 0 | 4 | 1 | -2 | / | /
C=CCN1C(=O)c2n[nH]c(COC)c2C1c1ccc(C)cc1 (stereo not given) | / | 0 | -1 | -2 | -1 | / | /
SMILES | DAX1 inh-1 | DAX1 inh-2 | hgDAF12 agonist | hcDAF-12 act | ssDAF-12 act | hgDAF12 ag | LXRb DAF12 ctr
O=C(O)C(=O)Nc1nc(-c2ccc3c(c2)OCCO3)cs1 | 0 | 2 | 2 | 2 | -1 | / | /
C=CCN1C(=S)CC(c2ccccc2)=Nc2ccccc21 | -1 | 0 | 14* | 0 | -1 | 0 | 0
C/C(=N/NC(=O)c1ccoc1C)c1ccc(N2CCOCC2)cc1 | 0 | 3.7* | 19* | 3 | 0 | 3 | 0
O=C(Nc1cccnc1)Nc1ccc2c(c1)OCO2 | 1 | 1 | 8 | 5 | 0 | / | /
O=C(NCCc1c[nH]c2ccccc12)OCc1cn(-c2ccc(Cl)cc2)nn1 | / | -1 | 0 | 1 | -1 | / | /
COc1ccc(CN2CCN(S(=O)(=O)c3ccc(F)cc3)CC2)cc1OC | -1 | 0 | 0 | -2 | -2 | / | /
COc1ccc(CN2CN3Cc4ccc(C)cc4C3CS2(=O)=O)cc1 (stereo not given) | / | 0 | 0 | 0 | -1 | / | /
Oc1ccc2[nH]cc(CCc3ccccc3)c2c1-c1ccccc1 | / | -1 | -3 | -1 | -1 | / | /
Cc1ccc(C(=O)NN=Cc2ccc3c(c2)OCO3)cc1 | 1 | 1 | 15* | 1 | 0 | 12* | 0
O=c1nc(N/N=C/C=C/c2ccccc2)cn[nH]1 | -1 | 2 | 16* | 3 | 0 | 14* | 1
CC(=O)NC(C)(c1ccccc1)c1nc(-c2cccc(C(F)(F)F)c2)cs1 (stereo not given) | / | -1 | -3 | -2 | -1 | / | /
O=C(N/N=C/c1ccc(Br)cc1)c1ccc(Br)o1 | 3 | 3 | 14* | 4 | 0 | 15* | 1
CC(C)CNc1cccc2c1S(=O)(=O)N(Cc1cn(Cc3cccc(C(F)(F)F)c3)nn1)Cc1ccccc1O2 | / | 0 | -2 | -2 | -1 | / | /
COc1cccc(C(=O)Nc2ccc(C(F)(F)F)n(C)c2=O)c1 | 2 | 2 | 18* | 6.3* | -1 | 14* | 1
Cc1cc(-c2nn(-c3ccccc3F)cc2CNCCc2cnc[nH]2)c(C)s1 | 3 | 1 | 0 | -2 | -1 | / | /
CC1CCc2nn(CC(=O)NCCCN3CCCCC3)cc2C1 (stereo not given) | 1 | 0 | -1 | 2 | -1 | / | /
COc1cc(/C=N/NC(=O)CCC(=O)Nc2ccc(F)cc2)ccc1O | 1 | 0 | 24* | 0 | -1 | 0 | 0
O=C(NCc1cccs1)c1cc(-c2cccs2)on1 | 1 | 1 | 15* | 2 | -1 | 15* | 0
COc1ccc(CNC(=S)OC2CCC23CCC(c2ccccc2)CC3)cc1 (stereo not given) | / | -1 | -2 | 0 | -2 | / | /
O=C(C[n+]1ccc2ccccc2c1)c1ccc(NC(=O)c2ccccc2)cc1 | -3 | -1 | -3 | 2 | 1 | / | /
COc1cccc(CNC(=O)Cc2ccc(OC)c(S(=O)(=O)N3CCOCC3)c2)c1 | -2 | 2 | -1 | -1 | -1 | / | /
CCOC(=O)[C@@]12CCC3=C1N(CCC3)C(=O)[C@H](CC(=O)NCc1cccc3ccccc13)C2 | / | 0 | 1 | -2 | -1 | / | /
CSc1cccc(NC(=O)c2cnn3ccccc23)c1 | 2 | 2 | 18* | 5 | 1.7* | 20* | 1
CC(=O)c1cccc(NC(=O)c2ccc(-c3ccccc3[N+](=O)[O-])o2)c1 | 2 | 2 | 14* | 1 | -1 | 13* | 1
